LAP4 TOR yeast: modulators of LAP4-GFP expression in yeast, primary screen, S. cerevisiae, multiplex flow cytometry, MLPCN library; 320,000 compounds, 0.34% hits; 3 h; median GFP as percent of DMSO wells; GFP response vs DMSO, % at 10 µM; AID 2023, 2009;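 active = GFP response vs DMSO above a set limit, about the screen mean plus 3 SD, cut at about 150% in these data; inconclusive = under 70 cell events counted for the yeast strain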
CIT2-GFP yeast: modulators of CIT2-GFP expression in yeast, primary screen, S. cerevisiae, GFP fusion, multiplex flow cytometry, MLPCN library. S. cerevisiae CIT2-GFP strain, 3 h; 100 means same as DMSO wells. AID 2029, 2009. GFP response vs DMSO, % at 10 µM. 320,000 compounds, 0.065% hits;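 active = GFP response relative to DMSO above a set limit, near the screen mean plus 3 SD, cut at about 150% in these data; inconclusive = Fewer than 70 cells measured for a yeast strain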;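 note: ratio of well median GFP fluorescence to mean of DMSO wells on the plate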
MEP2-GFP yeast: modulators of MEP2-GFP levels in yeast, primary screen, S. cerevisiae, multiplex flow cytometry, MLPCN library. S. cerevisiae MEP2-GFP strain, 3 h; 100% = DMSO control level. GFP response vs DMSO, % at 10 µM. 330,000 compounds, 0.51% hits;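 active = GFP response versus DMSO above a set limit, roughly screen mean plus 3 SD, cut at about 180% in these data; inconclusive = fewer than 70 cells counted for a yeast strain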;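 note: median GFP fluorescence of the barcode-gated MEP2-GFP cells per well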
RPL19A-GFP yeast: RPL19A-GFP expression modulators in yeast, primary screen, cell-based, S. cerevisiae, multiplex flow cytometry, MLPCN | S. cerevisiae RPL19A-GFP strain, 3 h; hits give low values | percent response vs DMSO, % at 10 µM | 330,000 compounds, 0.3% hits | AID 2025, 2009;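 active = percent response vs DMSO below 50%; inconclusive = fewer than 70 events counted for the yeast strain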;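 note: median channel GFP fluorescence of the barcoded RPL19A-GFP strain; ratio of sample median GFP to plate DMSO average so 100% = DMSO; lower means less RPL19A-GFP as with rapamycin TOR inhibition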
AGP1-GFP MLPCN: modulators of AGP1-GFP expression in yeast TOR pathway, primary screen, cell-based, multiplex flow cytometry, S. cerevisiae, MLPCN library | 3 h; GFP as percent of DMSO wells | GFP response vs DMSO, % at 10 µM | 320,000 compounds, 0.02% hits | AID 2066, 2009;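 active = GFP response relative to DMSO above a set limit, near screen average plus 3 SD, cut at about 150% in these data; inconclusive = fewer than 70 cells counted for the yeast strain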;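 note: median GFP channel fluorescence of the gated AGP1 strain per well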
Active calls of the source: *; [ ] = dose if it differs, or a comment. In the library only some 0.89% were active in any assay of this set; here they are far more common.

What do the screens show for `CN(O)/C=C1\C(=O)Nc2ccccc21`?
LAP4 TOR yeast: 104; CIT2-GFP yeast: 108; MEP2-GFP yeast: 112; RPL19A-GFP yeast: 100

Results for COc1ccc(C(=O)Nc2c(O)ccc3ccccc23)cc1OC ?
LAP4 TOR yeast: 105; CIT2-GFP yeast: inconclusive; MEP2-GFP yeast: 489*[may fluoresce violet]; RPL19A-GFP yeast: 43*[may fluoresce violet]; AGP1-GFP MLPCN: inconclusive

What do the screens show for `c1ccc(CCNc2cnccn2)cc1`?
LAP4 TOR yeast: 70; CIT2-GFP yeast: inconclusive; MEP2-GFP yeast: 190*[may fluoresce violet]; RPL19A-GFP yeast: 65; AGP1-GFP MLPCN: inconclusive

How did CCN(CC)C(=O)C1=C(C)NC(=S)NC1c1cccs1 (stereo unspecified) do in these assays?
LAP4 TOR yeast: 82; CIT2-GFP yeast: inconclusive; MEP2-GFP yeast: 275*[may fluoresce violet]; RPL19A-GFP yeast: 80; AGP1-GFP MLPCN: 16

How did O=C(CSc1ccccc1)NCC1(N2CCCCC2)CCCCC1 do in these assays?
LAP4 TOR yeast: 108; CIT2-GFP yeast: 105; MEP2-GFP yeast: 104; RPL19A-GFP yeast: 105; AGP1-GFP MLPCN: 110

How did O=C1C2C3C=CC(C3)C2C(=O)N1CNc1ccc(O)cc1 (stereo unspecified) do in these assays?
LAP4 TOR yeast: 139; CIT2-GFP yeast: 95; MEP2-GFP yeast: 128; RPL19A-GFP yeast: 70; AGP1-GFP MLPCN: 121

What do the screens show for `O=C(COc1ccc(OCc2ccccc2)cc1)NN=C1CCCC1`?
LAP4 TOR yeast: 152*; CIT2-GFP yeast: 84; MEP2-GFP yeast: 121; RPL19A-GFP yeast: 95; AGP1-GFP MLPCN: 107

What do the screens show for `CN1c2ccccc2N(C)C1(C)c1ccccc1`?
LAP4 TOR yeast: 92; CIT2-GFP yeast: inconclusive; MEP2-GFP yeast: 186*[may fluoresce violet]; RPL19A-GFP yeast: 39*[may fluoresce violet]; AGP1-GFP MLPCN: 20

Results for CCCc1nnc(SCC(=O)N2CCCC2)n1CC1CCCO1 (stereo unspecified) ?
LAP4 TOR yeast: 101; CIT2-GFP yeast: 91; MEP2-GFP yeast: 108; RPL19A-GFP yeast: 92

How did Cc1ccc(NS(=O)(=O)c2ccc(-c3csc(C)n3)s2)c(C)c1 do in these assays?
LAP4 TOR yeast: 113; CIT2-GFP yeast: 84; MEP2-GFP yeast: 95; RPL19A-GFP yeast: 93; AGP1-GFP MLPCN: 101

Results for Cn1c(=O)c2ccccc2n(Cc2cccc(F)c2)c1=O ?
LAP4 TOR yeast: 100; CIT2-GFP yeast: 91; MEP2-GFP yeast: 179*; RPL19A-GFP yeast: 98; AGP1-GFP MLPCN: 95

What do the screens show for `CCc1nc2ccccc2c(C(=O)OCC(=O)N2CC(C)OC(C)C2)c1C` (stereo unspecified)?
LAP4 TOR yeast: 110; CIT2-GFP yeast: 106; MEP2-GFP yeast: 110; RPL19A-GFP yeast: 103; AGP1-GFP MLPCN: 110

How did COc1cc(OC)cc(C(=O)Nc2ccc(C(=O)c3ccncc3)cc2)c1 do in these assays?
LAP4 TOR yeast: 86; MEP2-GFP yeast: 101; RPL19A-GFP yeast: 105; AGP1-GFP MLPCN: 97

Results for CCOCCCNC(=O)/C(C#N)=C/c1ccc([N+](=O)[O-])o1 ?
LAP4 TOR yeast: 488*; CIT2-GFP yeast: 103; MEP2-GFP yeast: active; RPL19A-GFP yeast: 126; AGP1-GFP MLPCN: 80

How did S=C(Nc1ccc2cn[nH]c2c1)Nc1ccc(Cl)cc1Cl do in these assays?
LAP4 TOR yeast: 102; CIT2-GFP yeast: 95; MEP2-GFP yeast: 97; RPL19A-GFP yeast: 97; AGP1-GFP MLPCN: 103

Results for CCOc1cc(/C=C\c2[nH]c(=O)[nH]c(=O)c2[N+](=O)[O-])ccc1OC(C)CC (stereo unspecified) ?
LAP4 TOR yeast: 85; CIT2-GFP yeast: 93; MEP2-GFP yeast: 101; RPL19A-GFP yeast: 97; AGP1-GFP MLPCN: 89

What do the screens show for `Oc1ccc2oc3c(c2c1)CCCC3`?
LAP4 TOR yeast: 84; CIT2-GFP yeast: inconclusive; MEP2-GFP yeast: 350*[may fluoresce violet]; RPL19A-GFP yeast: 45*[may fluoresce violet]; AGP1-GFP MLPCN: inconclusive

How did O=Cc1c(Sc2ccccc2)nc2ccccn2c1=O do in these assays?
LAP4 TOR yeast: 78; CIT2-GFP yeast: inconclusive; MEP2-GFP yeast: 223*[may fluoresce violet]; RPL19A-GFP yeast: 70; AGP1-GFP MLPCN: inconclusive

How did C#CCNC(=O)C1=C[C@H](c2ccc3c(c2)OCO3)[C@@H](CCCO)[C@H](OCC)O1 do in these assays?
LAP4 TOR yeast: 75; CIT2-GFP yeast: inconclusive; MEP2-GFP yeast: 300*[may fluoresce violet]; RPL19A-GFP yeast: 46*[may fluoresce violet]; AGP1-GFP MLPCN: inconclusive

What do the screens show for `N#CC1(NC(=O)COC(=O)c2cc(=O)[nH]c3ccccc23)CCCCC1`?
LAP4 TOR yeast: 106; CIT2-GFP yeast: 91; MEP2-GFP yeast: 89; RPL19A-GFP yeast: 92; AGP1-GFP MLPCN: 106

Results for CCOC(=O)Cn1c(CN2CCOCC2)nc2c1c(=O)[nH]c(=O)n2C ?
LAP4 TOR yeast: 96; CIT2-GFP yeast: 112; MEP2-GFP yeast: 97; RPL19A-GFP yeast: 93; AGP1-GFP MLPCN: 98

What do the screens show for `NCCSc1c(-c2ccc(F)cc2)[nH]c2ccccc12`?
LAP4 TOR yeast: 101; CIT2-GFP yeast: inconclusive; MEP2-GFP yeast: 616*[may fluoresce violet]; RPL19A-GFP yeast: 74; AGP1-GFP MLPCN: 25

How did COC(=O)c1ccccc1NC(=O)c1ccc(-c2cccc(Cl)c2)o1 do in these assays?
LAP4 TOR yeast: 103; CIT2-GFP yeast: inconclusive; MEP2-GFP yeast: 324*[may fluoresce violet]; RPL19A-GFP yeast: 38*[may fluoresce violet]

What do the screens show for `COc1ccc(NS(=O)(=O)c2cc(OC)ccc2OC)cc1`?
LAP4 TOR yeast: 97; CIT2-GFP yeast: inconclusive; MEP2-GFP yeast: 267*[may fluoresce violet]; RPL19A-GFP yeast: 45*[may fluoresce violet]; AGP1-GFP MLPCN: inconclusive

How did Cc1[nH]c2ccccc2c1C(=O)C(C)OC(=O)C1CCC1 (stereo unspecified) do in these assays?
LAP4 TOR yeast: 189*; CIT2-GFP yeast: 64; MEP2-GFP yeast: 103; RPL19A-GFP yeast: 68; AGP1-GFP MLPCN: 57

Results for c1ccc(Cn2c(CNc3nc4ccccc4n3CCN3CCCCC3)nc3ccccc32)cc1 ?
LAP4 TOR yeast: 89; CIT2-GFP yeast: inconclusive; MEP2-GFP yeast: 240*[may fluoresce violet]; RPL19A-GFP yeast: 51

Source: PubChem BioAssay (NMMLSC)
